In PubChem BioAssay AID1347383 (Zoeller Lab, School of Medicine, Boston University, 2020):
Calls of active or inactive are those of the source.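 The calls were made as follows: active = cell survival after UV exposure 2 SD above solvent-only control wells at 10 µM, confirmed on one or two repeats; inactive = the rest.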

Assay: protection of CHO cells from pyrene-fatty acid UV killing, primary screen, phospholipid biosynthesis inhibitor project, ZR-82 cells, Analyticon library, screen 2 (AID 1347383);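 also: survival reflects blocked phospholipid synthesis cutting uptake of the phototoxic fatty acid; compound and fatty acid exposure 3 h then viability read next day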
Conditions: ZR-82 CHO cells, CellTiter Blue, at 10 µM, peroxisome-deficient CHO-K1 variant, with DGAT-1, DGAT-2 and ACAT inhibitors

| Structure (SMILES) | outcome |
| --- | --- |
| C/C=C/c1ccc2oc(-c3ccc(O)c(OC)c3)c(C)c2c1 | inactive |
| CC(=O)c1ccc(O[C@@H]2O[C@H](CO)[C@@H](O)[C@H](O)[C@H]2O)cc1 | inactive |
| O=c1c(O)c(-c2ccc(O)c(O)c2)oc2cc(O)cc(O)c12 | inactive |
| CC(C(=O)CCCCC(O)C(C)O)C(=O)N1C=CCC1 (configuration not stated) | inactive |
| O=C1C(c2[nH]c3ccccc3c2O)=Nc2ccccc21 | inactive |
| COc1c2cc(c(O)c1OC)CCCCC(O)CCc1ccc(O)c-2c1 (configuration not stated) | inactive |
| CO[C@H]1c2cc(C(C)C)c(O)c(O)c2[C@@]23CCCC(C)(C)C2[C@@H]1OC3=O (some centres not stated) | inactive |
| CC(=O)OC(C(=O)/C=C(\C)CCCC1=CC(=O)OC1)C(C)C (configuration not stated) | inactive |
| O=C1CC(c2ccccc2)Oc2cc(O)cc(O)c21 (configuration not stated) | inactive |
| CC(C)c1ccc2c(c1)CCC1C(C)(C(=O)O)CCCC21C (configuration not stated) | inactive |
| COc1cc(O[C@@H]2O[C@H](CO)[C@@H](O)[C@H](O)[C@H]2O)cc(OC)c1OC | inactive |
| CCC/C=C/C=C/C1C[C@@H](O)[C@@H](O)C(=O)[C@H]1CO (some centres not stated) | inactive |
| COc1cc(/C=C/C(=O)O)cc(OC)c1OC | inactive |
| C/C1=C\C[C@]2(C)C(=O)C(O)=C([C@H](C)CO)[C@H]2C/C=C(\C)[C@@H](O)CC/C(C)=C/CC1 | inactive |
| CC(O)C(O)/C=C/c1cccc(=O)o1 (configuration not stated) | inactive |
| COc1cc(O)c2c(c1)C(=O)c1cc(C)cc(O)c1C2=O | inactive |
| CC(=O)O[C@H]1C[C@@]2(C)[C@@H](CC[C@H]3[C@@]4(C)C=CC(=O)[C@@H](C)[C@@H]4[C@H](O)C(=O)[C@@]32C)/C1=C(/CCC=C(C)C)C(=O)O | inactive |
